Source: PubChem BioAssay
Most compounds without a hit are left out; they make up all but 6.5% or so of the library.
NADH coupling = inhibition of NAD/NADH coupling enzymes, library profiling; IC50, µM (top dose mostly 10 µM), without a hit: at the top dose inhibition; 65,000 tested, 0.02% active; coupled PK/LDH NADH assays, four targets;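 active = single-dose screening hits from any of four coupled enzyme assays that gave an IC50 when retested across doses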;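 also: the DPM-DC format reads NADH fluorescence rather than 340 nm absorbance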
Spn PMK inh = blocks S. pneumoniae phosphomevalonate kinase. 65,000 tested, 0.49% active. inhibition, % at 10 µM. purified PMK, PK/LDH-coupled NADH absorbance 340 nm;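 active = top-ranked compounds by inhibition in the single 10 µM screen, taking a fixed number of the strongest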;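 also: 0% = full reaction with DMSO carrier and 100% = background rate without enzyme reaction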
Spn MK inh = S. pneumoniae mevalonate kinase inhibition | purified MK, PK/LDH-coupled NADH absorbance 340 nm | inhibition, % at 10 µM | 65,000 tested, 0.48% active;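 active = ranked among the strongest by inhibition in the single 10 µM screen, a fixed top-ranked set picked for dose follow-up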
Autofluor 339 = intrinsic fluorescence of library compounds, ex339/em460 – biochemical, MLSMR library, data from DPM-DC assay, artefact control, profiling panel; 65,000 tested, 5.5% active; fluorescence fold increase at 10 µM; AID 709; compound autofluorescence, ex339/em460 nm, NADH buffer; active compounds read high; 1 = no-compound wells, NADH background;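 active = at 10 µM, mean starting fluorescence two-fold or more over control wells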;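 also: signal is the first read of a kinetic run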
Abs 340nm = compounds absorbing at 340 nm; AID 708; 65,000 tested, under 10 active; compound absorbance at 340 nm, fold over control; fold change at 10 µM;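 active = at 10 µM dose, initial 340 nm absorbance at least 2 fold that of control wells; inactive = change under 2 fold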;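 also: initial absorbance extrapolated from kinetic A340 decline of NADH oxidation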
Spn DPM-DC inh = blocks S. pneumoniae diphosphomevalonate decarboxylase; AID 556; calls only at 10 µM; purified DPM-DC, PK/LDH coupled NADH fluorescence; 65,000 tested, 0.49% active;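 active = the 320 compounds with the highest percent inhibition in the single-dose primary screen, excluding strongly autofluorescent ones, cut at about 32% in these data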;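 also: kinetic rate of NADH fluorescence loss reporting ADP formed by the decarboxylase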
The depositor's hits bear a star; i = inactive; . = no result given; + = active, no number.

SMILES	NADH coupling	Spn PMK inh	Spn MK inh	Autofluor 339	Abs 340nm	Spn DPM-DC inh
CCN(CC)c1ccc2cc(NC(=O)CCC(=O)O)c(=O)oc2c1	3%	4	8	3*	0.99	.
c1ccc(CSc2nnc3c(n2)OC(c2ccco2)Nc2ccccc2-3)cc1 (configuration not stated)	2%	0	0	0.96	1.1	i
Cc1nc(NCc2ccco2)c(C#N)c2c1COC(C)(C)C2	7%	0	4	2.7*	1.1	i
COc1cc(-c2nc3cnccn3c2Nc2ccc3c(c2)OCCO3)ccc1O	8%	0	7	1.5	1.1	i
Cc1ccc(-n2ncc3c(=O)n(CC(=O)N4CCCc5ccccc54)cnc32)cc1C	2%	12	4	1.1	1	i
CC(C)(C)NC(=O)CSc1nnc(-c2ccccn2)n1-c1ccccc1	5%	28*	3	1	0.98	i
CCCCOc1ccc(/C(N)=N/O)cc1	6%	18	0	1.1	1	i
COCCNC(=O)CN(C(=O)CCC(=O)Nc1nccs1)c1ccccc1OC	3%	5	4	1.1	1	i
N#Cc1cc2ccccc2nc1SCc1cccnc1	12%	29*	7	1.1	0.99	i
COc1ccc2oc(-c3ccccc3)c(C(=O)N3CCOCC3)c2c1	8%	9	6	2.1*	1	.
COCCN1C=C(C(=O)OC)C(c2ccc(OC)c(OC)c2)C(C(=O)OC)=C1	11%	14	8	2.2*	1.1	.
CCn1cc(C(=O)NCCC2=CCCCC2)c(=O)c2cc(S(=O)(=O)N(C)C)ccc21	1%	9	0	0.99	1	i
CCC(C)c1ccc(O)c(NC(=O)c2ncn[nH]2)c1 (configuration not stated)	13%	15	13	1.1	1.1	i
CCn1cc(C(=O)NC2CCCCC2C)c(=O)c2ccc(C)nc21 (configuration not stated)	9%	17	11	1.3	1.1	i
Cc1nonc1NC(=O)CSc1ccc(-c2ccccc2)nn1	10%	27*	1	0.99	0.96	i
CCCc1nc2oc(C(=O)OCC)c(N)c2c2c1COC(C)(C)C2	2%	1	2	3.9*	1.1	.
CN(C)C=Nc1ncc2c3ccccc3n(CCN(C)C)c2c1C#N	16%	16	10	2.3*	1.2	i
COc1ccc(N2CCN(c3cc(C)c4ccc(O)cc4n3)CC2)cc1	3%	5	0	2.1*	1.1	.
CCCNC(=O)c1c(N)n(-c2ccc3c(c2)OCO3)c2nc3ccccc3nc12	9%	15	7	1.4	1.1	i
COC(=O)c1[nH]cnc1C(=O)c1ccccc1	3%	1	8	1.1	1	i
COc1cccc2[nH]c3c(N4CCC(C(N)=O)CC4)ncnc3c12	8%	10	5	3.7*	1.1	.
COC(=O)c1cc(-c2cccc(OC)c2)on1	4%	10	3	1.1	0.96	i
COC(=O)c1ccsc1NC(=O)c1ccc2c(c1)OCCO2	6%	7	5	2.1*	1.1	.
CCCS(=O)(=O)n1nc(-c2ccc(OC)cc2OC)cc1N	2%	1	4	1.1	1.1	i
N#Cc1nc(-c2ccccc2F)oc1N1CCCC1	6%	9	3	3.6*	1.1	.
SMILES	NADH coupling	Spn PMK inh	Spn MK inh	Autofluor 339	Abs 340nm	Spn DPM-DC inh
CN(C(=O)C1CCOC1)c1nnc(-c2ccccn2)s1 (configuration not stated)	2%	0	0	1.2	1.1	i
CCc1ccc2[nH]c(=O)c(CN(CCN(C)C)C(=O)Nc3ccccc3)cc2c1	5%	7	9	1.3	1.1	i
CCOC(=O)N1CCC(NC(=O)c2cc(C(=O)Nc3ccc(OC)c(OC)c3)ccc2CO)CC1	4%	13	0	1.1	1.1	i
Nc1ccc(-c2nc3ccc(N)cc3o2)cc1	7%	6	8	2.1*	1.2	.
CCC(NC(=O)OC(C)(C)C)C(=O)Oc1ccc2c3c(c(=O)oc2c1)CCC3 (configuration not stated)	9%	9	9	3.6*	1	.
Cc1cc(C)n(-c2nc(NCCO)c3c4c(sc3n2)CCCC4)n1	4%	9	2	1.6	1.1	i
CCn1cc(C(=O)N2CCOCC2)c(=O)c2cc(S(=O)(=O)N(C)C3CCCCC3)ccc21	5%	8	1	1	1	i
CN1C(=S)SC(C)(C)C1(C)NO (configuration not stated)	6%	14	3	1.1	1	i
COc1cc(C(=O)NCCC(=O)NCCN2CCCCCC2)cc(OC)c1OC	7%	20	0	1.1	0.99	i
O=C(CSCc1ccc(Cl)cc1)c1ccco1	3%	0	10	1.1	0.99	i
CCN1CCN(c2oc(-c3ccc(OC)cc3)nc2C#N)CC1	1%	0	2	3.8*	1.1	.
CN(C)c1ccc(-c2nn3c(-c4ccncc4)nnc3s2)cc1	3%	0	4	1.3	1.1	i
O=C(O)COc1ccc2c(c1)CCCC2	2%	0	0	1.1	1.1	i
CC(=O)Nc1ccn(-c2ccccc2)n1	2%	1	11	1.1	1	i
COc1cc(C(=O)Nc2nnc(CC(=O)N3CCOCC3)s2)cc(OC)c1OC	6%	6	11	1.1	1.1	i
CCOCc1cc(C)[nH]c(=O)c1C#N	4%	4	4	4.5*	1.1	.
Cn1cc(C(=O)NCCN2CCN(c3cccc(Cl)c3)CC2)c2c3ccccc3n(C)c2c1=O	2%	5	0	2*	1.1	i
CCOC(=O)C1CCCc2c1[nH]c1c(C(=O)O)cccc21 (configuration not stated)	2%	0	6	1.2	1	i
CCOC(=O)C1CCN(Cc2ccc(N(C)C)cc2)CC1	14%	0	43*	1.1	1.1	i
O=S(=O)(c1cccc(-c2cn3cccnc3n2)c1)N1CCOCC1	13%	14	11	3.8*	1.1	.
O=C(NCCN1CCOCC1)c1ccc2c(c1)N(Cc1ccccc1)CCS2	9%	8	9	2*	1	.
COC(=O)c1[nH]c2ccccc2c1NC(=O)CN1CCN(C/C=C/c2ccccc2)CC1	9%	13	11	1.8	1	i
N#C/C(=C1/CCCCCN1)c1nc2ccccc2s1	4%	12	0	1.1	1.1	i
O=C(NC12CC3CC(CC(C3)C1)C2)c1cc2nc(-c3ccco3)cc(C(F)(F)F)n2n1	13%	12	9	2.9*	1	i
CCN(C(=O)Cc1cccs1)c1nnc(-c2cccnc2)s1	5%	13	1	1.1	1	i
CC(=O)N=c1c(C#N)cc2c(=O)n3cccc(C)c3nc2n1CC(C)C	15%	16	13	3.9*	1	.
Cn1c2ccccc2c2ncn(Cc3ccco3)c(=O)c21	11%	10	8	2.9*	1.1	i
